Assay outcomes: PubChem, The Scripps Research Institute Molecular Screening Center
FBW7 act: FBW7 E3 ligase activators, primary screen, biochemical, AlphaScreen, human; F-box/WD repeat-containing protein 7 (Homo sapiens), Q969H0; AlphaScreen FBW7–phospho-cyclin E peptide binding, activator screen; AID 1259310, 2017; normalized activity (activation), % at 26.1 µM; 650,000 tested, 0.13% active; in the data active means normalized activity above about 1.9%;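 further: purified mutant Fbw7 with reduced substrate affinity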
Target sequence (Q969H0 whole entry, looked up): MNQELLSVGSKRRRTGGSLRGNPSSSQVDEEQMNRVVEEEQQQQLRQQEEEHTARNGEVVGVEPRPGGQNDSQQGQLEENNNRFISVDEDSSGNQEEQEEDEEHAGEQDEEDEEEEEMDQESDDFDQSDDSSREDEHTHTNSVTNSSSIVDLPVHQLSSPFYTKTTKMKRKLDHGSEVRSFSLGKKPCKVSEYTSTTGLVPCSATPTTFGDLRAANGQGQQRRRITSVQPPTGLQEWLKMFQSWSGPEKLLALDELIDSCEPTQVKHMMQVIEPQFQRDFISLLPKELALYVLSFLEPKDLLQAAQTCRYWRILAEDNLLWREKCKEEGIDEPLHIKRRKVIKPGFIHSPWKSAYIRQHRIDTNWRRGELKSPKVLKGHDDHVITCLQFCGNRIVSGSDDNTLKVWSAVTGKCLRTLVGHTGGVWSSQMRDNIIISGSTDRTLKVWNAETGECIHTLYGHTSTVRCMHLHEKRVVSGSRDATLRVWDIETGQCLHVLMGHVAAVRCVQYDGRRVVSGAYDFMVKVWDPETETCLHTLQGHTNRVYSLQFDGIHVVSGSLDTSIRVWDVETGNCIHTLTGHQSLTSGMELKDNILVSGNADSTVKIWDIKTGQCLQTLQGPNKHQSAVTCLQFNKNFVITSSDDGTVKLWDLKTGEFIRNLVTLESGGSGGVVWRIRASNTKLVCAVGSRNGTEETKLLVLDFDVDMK
GPR151 activ: activators of human GPR151, primary screen, cell-based, PathHunter beta-arrestin, luminescence; G-protein coupled receptor 151 (Homo sapiens), Q8TDV0; PathHunter beta-arrestin GPR151 cells; activation, % at 11.2 µM; 650,000 tested, 1% active; AID 1508602, 2020; in the data active means activation above about 4.9%
MITF inh: MITF inhibitors, primary screen, biochemical, AlphaScreen, human. 650,000 tested, 0.91% active. Microphthalmia-associated transcription factor (Homo sapiens), O75030. inhibition, % at 2.6 µM. AID 1259374, 2018. AlphaScreen MITF homodimerization, bead proximity signal; in the data active means inhibition above about 50%
TEAD-YAP block: TEAD-YAP interaction inhibition, primary screen, TEAD-YAP interaction inhibitor project, luminescence, HEK-TIYL cells | TEAD-Gal4/YAP UAS-luciferase luminescence | inhibition, % at 9.12 µM | 640,000 tested, 1.4% active | AID 1259422, 2018; in the data active means inhibition above about 32%
GPR151 confirm: GPR151 activators, triplicate retest, confirmation, cell-based, PathHunter beta-arrestin, luminescence | AID 1508609, 2020 | 6,700 tested, under 10 active | shares compounds with GPR151 activ | activation, % at 11.2 µM | GPR151 PathHunter beta-arrestin cells, 90 min; % of EA-reagent control over plate median;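 active means mean percent activation across replicates above the confirmation screen cutoff of 4.91%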
GPR119 ag: GPR119 activators in beta-arrestin cells, counter-screen for GPR151 activator project, cell-based, PathHunter beta-arrestin, luminescence, triplicate; shares compounds with GPR151 activ; 90 min; 0 = compound-well median, 100 = enzyme-acceptor control; activation, % at 11.2 µM; 6,700 tested, 0.3% active;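 active means mean percent activation in the counterscreen above 29.09%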;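 further: counterscreen on off-target GPR119 to flag nonselective hits from the GPR151 activator screen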
Of the large screens only hits and unclear results are named; the others gave an inactive call (follow-up assays come after a bar, where shown). Shown are actives, neighbours in structure and some others; about 3.5% of the full set was active somewhere.

Cc1cc(C)c(C#N)c(SC/C=C/c2ccccc2)n1	GPR151 activ 7.0 | GPR151 confirm inactive | GPR119 ag inactive
COc1ccc2ccccc2c1CN1CCN(C)C(CCO)C1 (stereo unspecified)	none
Cc1cc(C)n2nc(C(=O)OCC(=O)Nc3ccccc3Sc3ccccc3)nc2n1	none
O=C(O)CCc1nn2c3ccccc3n(CC(=O)O)c2nc1=O	GPR151 activ 21.3 | GPR151 confirm inactive | GPR119 ag inactive
O=C(O)CCCCCNCc1cccc(Oc2ccccc2)c1	none
Cc1ccc(C(C(=O)NC2CCCC2)N(C)C)cc1 (stereo unspecified)	none
O=C(N/N=C/c1ccc([N+](=O)[O-])o1)c1cccc2ccccc12	none
CCc1nnc(NC(=O)C2(c3cccc(F)c3)CCCC2)s1	GPR151 activ 5.2 | GPR151 confirm inactive | GPR119 ag inactive
NCCSc1nc(C2CC2)n(-c2ccccc2)n1	none
COc1ccc(-c2nc3cc(Cl)ccc3o2)cc1OC	GPR151 activ 5.8 | GPR151 confirm inactive | GPR119 ag inactive
Cn1ccnc1SCCNC(=O)CC1C(=O)NCCN1CC1CCCCC1 (stereo unspecified)	GPR151 activ 7.6 | GPR151 confirm inactive | GPR119 ag inactive
Cc1cccc(-n2ccnc2SCC(=O)Nc2ccc(F)cc2F)c1C	GPR151 activ 9.3 | GPR151 confirm inactive | GPR119 ag inactive
Cc1cccc(-c2cnc(C)nc2C2CCCN(C(=O)CN(C)C)C2)c1 (stereo unspecified)	GPR151 activ 14.5 | GPR151 confirm inactive | GPR119 ag inactive
O=C1c2c(O)ccc(O)c2C(=O)c2c(O)ccc(O)c21	none
CC(=O)c1cccc(S(=O)(=O)NCC(F)(F)F)c1	GPR151 activ 5.5 | GPR151 confirm inactive | GPR119 ag inactive
CC(C)(CO)CN1CCCC(C(=O)Nc2cccc(-c3ccc(F)cc3)c2)C1 (stereo unspecified)	GPR151 activ 6.2 | GPR151 confirm inactive | GPR119 ag inactive
O=C1OC(C2CCCCC2)=N/C1=C\c1cccc(Br)c1	none
C=CCn1c(C)cn2c3c(=O)n(CC(C)C)c(=O)n(C)c3nc12	none
O=C(/C=C/c1cc([N+](=O)[O-])ccc1O)Nc1cccc(Br)c1	GPR151 activ 5.6 | GPR151 confirm inactive | GPR119 ag inactive
O=C(CSc1nc2[nH]ncc2c(=O)n1-c1cccc(C(F)(F)F)c1)Nc1ccc2c(c1)OCCO2	none
Cc1ccccc1CN1CCN(Cc2cccc(OCCO)c2)CC1CCO (stereo unspecified)	GPR151 activ 5.9 | GPR151 confirm inactive | GPR119 ag inactive
O=C(N/N=C/c1ccncc1)c1ccn(Cc2ccc(Cl)cc2)n1	none
COc1cccc(OC)c1C(=O)OCC(=O)NC1CC1	none
CC1=NN2C(=N)/C(=C/c3ccc(OCCOc4cc(C)cc(C)c4)cc3)C(=O)N=C2S1	none
CCN(CC)C(=O)C1CCCN(c2nc(Nc3ccc(NC(C)=O)cc3)c3ncn(CCN4CCCC4=O)c3n2)C1 (stereo unspecified)	GPR151 activ 6.4 | GPR151 confirm inactive | GPR119 ag inactive
CCCn1c(CN2CCN(c3cccc(Cl)c3)CC2)nc2c1c(=O)[nH]c(=O)n2C	none
CCOc1ccc(NC(=O)CN(C2CCCCC2)S(=O)(=O)c2ccccc2)cc1	GPR151 activ 6.0 | GPR151 confirm inactive | GPR119 ag inactive
Cc1ccc(/C=C/C(=O)NC(C)c2ccccc2)o1 (stereo unspecified)	none
CCOC(=O)c1c(-c2ccc(OC)c(OC)c2)csc1NC(=O)CN1CCCC1	none
